The target of experiment [1] is Albumin (Bos taurus) (UniProt P02769). Nature of the experiment: compounds binding labelled BSA control protein – biochemical, small-molecule microarray, Alexa647 label, 635/667 nm fluorescence, artefact control for SMM control protein annotation, profiling panel (AID 1118).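 Also: score merges 667 nm emission intensity and signal-to-noise per printed compound spot.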 The following applies: BSA-A647 binding, fluorescence 635 nm, higher = more signal.
A short description of experiment [2]: probe aXIP binding to arrayed compounds – biochemical, NeuroSMM set, 635/667 nm fluorescence, primary screen (AID 1119).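 Also: probe is the protein aXip251-270 applied at 1 µg/mL to compound-printed slides; binding of probe to printed compounds measured as 667 nm fluorescence plus signal to noise.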 Particulars: small-molecule microarray, higher = more signal, called active from +8 up or from −8 down.
Experiment [3] in a line: probe aNOTCH3 binding on compound microarray – biochemical, small-molecule microarray, 635/667 nm fluorescence, primary screen (AID 1120).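 Also: probe is a biotin-tagged antibody raised against NOTCH3 rather than NOTCH3 protein; score merges spot fluorescence near 667 nm with spot signal to noise.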 The following applies: higher = more signal.
The nature of experiment [4]: probe aNOTCH2 binding on compound microarray – biochemical, small-molecule microarray, 635/667 nm fluorescence, primary screen (AID 1121).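 Also: score merges feature fluorescence read at 667 nm with its signal to noise.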 Particulars: higher = more signal.
The target of experiment [5] is Carbonic anhydrase 2 (Homo sapiens) (UniProt P00918). Nature of the experiment: compounds binding carbonic anhydrase 2 – biochemical, small-molecule microarray, Alexa647-labelled CAII, profiling panel (AID 1122). Particulars: CAII-A647 binding fluorescence, higher = more signal.
The nature of experiment [6]: COS7 lysate on small-molecule microarray, probe aHis, 635 nm (AID 1123).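 Also: z-score combines 667nm fluorescence intensity with signal-to-noise per printed compound spot.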 The following applies: COS7 cell lysate, fluorescence, higher = more signal.
The nature of experiment [7]: probe aLAP1 signal on lysate-treated microarray – cell lysate, small-molecule microarray, COS7 lysate, primary screen (AID 1124).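 Also: lysate comes from COS7 cells expressing LAP1 and is applied at 0.3 µg/mL; score merges spot fluorescence near 667 nm with signal-to-noise over triplicate slides.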 The following applies: probe aLAP1, fluorescence, higher = more signal.
Experiment [8] has as its system Sam68 (KHDRBS1). Nature of the experiment: compounds binding KHDRBS1 protein – biochemical, small-molecule microarray, 635 nm fluorescence, primary screen (AID 1125).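 Also: score merges 667 nm channel intensity with signal to noise over triplicate slides.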 The following applies: higher = more signal.
Experiment [9] has as its system Chordin-like protein 2 (CHRDL2). In words: compounds binding chordin-like 2 – biochemical, small-molecule microarray, 635 nm fluorescence, primary screen (AID 1126).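 Also: printed compound slides probed with Chrdl2 protein at 4 µg/mL for 1 h at 4 C; score merges 667 nm emission intensity with signal to noise over three replicate slides.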 Particulars: fluorescence 635 nm, higher = more signal.
Experiment [10] concerns the target Concanavalin-A (Canavalia ensiformis) (UniProt P02866). In words: compounds binding concanavalin A lectin – biochemical, small-molecule microarray, Alexa647 label, 635 nm, artefact control for SMM control protein annotation, primary screen (AID 1127).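 Also: z combines 667 nm emission intensity with signal-to-noise across three replicate slides.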 Particulars: ConA-A647 binding fluorescence, higher = more signal.
The nature of experiment [11]: compounds binding Alexa647 anti-His antibody – biochemical, small-molecule microarray, 635 nm fluorescence, artefact control for SMM control protein annotation, primary screen (AID 1128).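 Also: score merges feature fluorescence with signal-to-noise for each printed compound spot.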 The following applies: higher = more signal.
Experiment [12] relates to Human papillomavirus type 1a E7 protein (residues 1-88). Nature of the experiment: HPV1a E7 small-molecule binders, primary screen, biochemical, small-molecule microarray, residues 1-88, 635 nm (AID 1129). Particulars: small-molecule microarray binding, fluorescence 635 nm; higher = more signal.
In experiment [13] the target is Focal adhesion kinase 1 (Homo sapiens) (UniProt Q05397). Nature of the experiment: PTK2 protein binding on printed compound slides – biochemical, small-molecule microarray, 635/667 nm fluorescence, BSA, DTT, primary screen (AID 1130).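 Also: composite of spot emission at 667 nm and signal to noise over triplicate slides.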 The following applies: 635 nm fluorescence, higher = more signal.
Experiment [14] concerns Fibrinogen (Alexa647-labelled). In words: Alexa647-fibrinogen binding to printed small molecules – biochemical, small-molecule microarray, 635/667 nm fluorescence, artefact control for SMM control-protein annotation, profiling panel (AID 1131).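 Also: z-score merges 667 nm fluorescence with per-spot signal-to-noise over triplicate slides.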 The following applies: fibrinogen-A647 binding fluorescence, higher = more signal.
In experiment [15] the target is Follistatin (Homo sapiens) (UniProt P19883). Nature of the experiment: FST protein binding to printed compounds – biochemical, small-molecule microarray, 635/667 nm fluorescence, primary screen (AID 1132). Particulars: 635 nm fluorescence, higher = more signal.
The target of experiment [16] is Fibroblast growth factor 2 (Homo sapiens) (UniProt P09038). Nature of the experiment: basic fibroblast growth factor binding to printed compounds – biochemical, small-molecule microarray, 635/667 nm fluorescence, primary screen (AID 1133). The following applies: FGF2, fluorescence 635/667, higher = more signal.
Experiment [17] is described as follows: JC-1 mitochondrial potential readout, lung cancer cells – cell-based, A549, JC-1 fluorescence, basal, 24 h, 100 nL, profiling panel (AID 1138).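 Also: A549 lung adenocarcinoma cells under basal conditions with no added stimulus; test concentration not given here.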 The following applies: higher = more signal.
For experiment [18], the system named is Lefty1. In words: Lefty1 protein binding to printed compounds – biochemical, small-molecule microarray, 635/667 nm fluorescence, primary screen (AID 1139). The following applies: fluorescence 635/667, higher = more signal.
The subject of experiment [19] is wheat germ agglutinin (Triticum aestivum), Alexa647-labelled. Nature of the experiment: Alexa647-WGA lectin binding to printed small molecules – biochemical, small-molecule microarray, 635/667 nm fluorescence, artefact control for SMM control-protein annotation, profiling panel (AID 1140).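 Also: score merges 667 nm feature emission with signal to noise over triplicate slides.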 The following applies: WGA-A647 binding, 635 nm fluorescence, higher = more signal.

Experiment [20] concerns the target Luciferin 4-monooxygenase (Photinus pyralis) (UniProt P08659). Nature of the experiment: inhibition of purified Photinus pyralis luciferase – biochemical, luminescence, purified enzyme, 2006 set, primary screen (AID 1141).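 Also: cell-free assay with purified firefly luciferase at 100 ng per well in PBS; test concentration not given here.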 The following applies: purified firefly luciferase, SteadyGlo luminescence, 30 min; higher = more signal, called active from +8 up or from −8 down.

Each structure is given as a SMILES string. Calls of active or inactive are those of the source.

Chain of Fibroblast growth factor 2 (Homo sapiens) (P09038 whole entry, looked up): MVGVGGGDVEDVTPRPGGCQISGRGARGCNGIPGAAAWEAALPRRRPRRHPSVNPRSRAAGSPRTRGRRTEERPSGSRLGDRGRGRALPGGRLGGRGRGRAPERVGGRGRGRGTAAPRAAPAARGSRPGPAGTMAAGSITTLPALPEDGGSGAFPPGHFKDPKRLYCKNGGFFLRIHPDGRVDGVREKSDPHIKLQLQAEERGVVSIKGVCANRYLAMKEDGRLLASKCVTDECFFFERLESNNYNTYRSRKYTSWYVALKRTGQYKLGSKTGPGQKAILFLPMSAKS
Chain of Albumin (Bos taurus) (P02769 whole entry, looked up): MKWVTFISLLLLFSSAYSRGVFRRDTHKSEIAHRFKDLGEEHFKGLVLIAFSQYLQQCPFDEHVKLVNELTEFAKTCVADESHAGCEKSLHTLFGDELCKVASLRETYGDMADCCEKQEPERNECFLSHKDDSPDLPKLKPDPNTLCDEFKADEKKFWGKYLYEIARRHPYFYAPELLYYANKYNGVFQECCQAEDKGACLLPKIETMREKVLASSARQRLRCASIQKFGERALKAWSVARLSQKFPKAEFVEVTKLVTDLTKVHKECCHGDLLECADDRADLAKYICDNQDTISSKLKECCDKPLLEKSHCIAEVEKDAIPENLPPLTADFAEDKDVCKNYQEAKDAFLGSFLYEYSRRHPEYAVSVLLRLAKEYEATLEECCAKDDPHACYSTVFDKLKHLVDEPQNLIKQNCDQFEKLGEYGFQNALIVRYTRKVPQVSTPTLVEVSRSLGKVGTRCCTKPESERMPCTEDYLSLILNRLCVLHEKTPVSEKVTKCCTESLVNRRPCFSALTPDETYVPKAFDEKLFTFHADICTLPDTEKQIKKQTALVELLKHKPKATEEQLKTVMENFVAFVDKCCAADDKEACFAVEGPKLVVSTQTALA
Chain of Concanavalin-A (Canavalia ensiformis) (P02866 whole entry, looked up): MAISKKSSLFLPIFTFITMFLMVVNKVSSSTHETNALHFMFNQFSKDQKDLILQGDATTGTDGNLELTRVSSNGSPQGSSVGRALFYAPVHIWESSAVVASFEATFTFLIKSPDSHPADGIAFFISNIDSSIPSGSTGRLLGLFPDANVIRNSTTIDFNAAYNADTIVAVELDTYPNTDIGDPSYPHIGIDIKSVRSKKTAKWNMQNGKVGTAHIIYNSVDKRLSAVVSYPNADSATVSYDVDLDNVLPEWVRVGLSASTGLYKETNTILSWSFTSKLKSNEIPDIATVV
Chain of Luciferin 4-monooxygenase (Photinus pyralis) (P08659 whole entry, looked up): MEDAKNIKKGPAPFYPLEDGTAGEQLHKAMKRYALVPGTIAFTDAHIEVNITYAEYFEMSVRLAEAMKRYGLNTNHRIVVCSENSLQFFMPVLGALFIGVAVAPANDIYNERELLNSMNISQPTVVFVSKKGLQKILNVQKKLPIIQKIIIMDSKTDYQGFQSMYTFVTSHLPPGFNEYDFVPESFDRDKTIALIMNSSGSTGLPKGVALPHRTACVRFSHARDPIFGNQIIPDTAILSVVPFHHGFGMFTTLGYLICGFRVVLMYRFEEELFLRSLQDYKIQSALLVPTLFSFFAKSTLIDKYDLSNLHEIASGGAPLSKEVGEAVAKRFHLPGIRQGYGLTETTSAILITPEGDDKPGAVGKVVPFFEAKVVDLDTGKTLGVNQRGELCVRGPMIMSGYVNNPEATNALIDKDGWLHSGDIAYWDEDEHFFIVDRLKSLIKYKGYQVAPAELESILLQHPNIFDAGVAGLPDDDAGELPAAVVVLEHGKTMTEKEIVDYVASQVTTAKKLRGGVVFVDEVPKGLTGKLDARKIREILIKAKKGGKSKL
Chain of Follistatin (Homo sapiens) (P19883 whole entry, looked up): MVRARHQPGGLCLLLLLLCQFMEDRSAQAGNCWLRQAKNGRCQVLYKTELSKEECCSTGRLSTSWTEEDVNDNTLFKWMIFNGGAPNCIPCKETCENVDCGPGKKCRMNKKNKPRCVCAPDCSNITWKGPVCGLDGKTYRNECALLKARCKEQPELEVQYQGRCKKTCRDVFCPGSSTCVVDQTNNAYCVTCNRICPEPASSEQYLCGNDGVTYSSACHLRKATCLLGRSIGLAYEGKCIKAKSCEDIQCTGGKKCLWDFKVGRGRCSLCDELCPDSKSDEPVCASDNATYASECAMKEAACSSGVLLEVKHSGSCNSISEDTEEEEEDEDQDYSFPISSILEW
Chain of Focal adhesion kinase 1 (Homo sapiens) (Q05397 whole entry, looked up): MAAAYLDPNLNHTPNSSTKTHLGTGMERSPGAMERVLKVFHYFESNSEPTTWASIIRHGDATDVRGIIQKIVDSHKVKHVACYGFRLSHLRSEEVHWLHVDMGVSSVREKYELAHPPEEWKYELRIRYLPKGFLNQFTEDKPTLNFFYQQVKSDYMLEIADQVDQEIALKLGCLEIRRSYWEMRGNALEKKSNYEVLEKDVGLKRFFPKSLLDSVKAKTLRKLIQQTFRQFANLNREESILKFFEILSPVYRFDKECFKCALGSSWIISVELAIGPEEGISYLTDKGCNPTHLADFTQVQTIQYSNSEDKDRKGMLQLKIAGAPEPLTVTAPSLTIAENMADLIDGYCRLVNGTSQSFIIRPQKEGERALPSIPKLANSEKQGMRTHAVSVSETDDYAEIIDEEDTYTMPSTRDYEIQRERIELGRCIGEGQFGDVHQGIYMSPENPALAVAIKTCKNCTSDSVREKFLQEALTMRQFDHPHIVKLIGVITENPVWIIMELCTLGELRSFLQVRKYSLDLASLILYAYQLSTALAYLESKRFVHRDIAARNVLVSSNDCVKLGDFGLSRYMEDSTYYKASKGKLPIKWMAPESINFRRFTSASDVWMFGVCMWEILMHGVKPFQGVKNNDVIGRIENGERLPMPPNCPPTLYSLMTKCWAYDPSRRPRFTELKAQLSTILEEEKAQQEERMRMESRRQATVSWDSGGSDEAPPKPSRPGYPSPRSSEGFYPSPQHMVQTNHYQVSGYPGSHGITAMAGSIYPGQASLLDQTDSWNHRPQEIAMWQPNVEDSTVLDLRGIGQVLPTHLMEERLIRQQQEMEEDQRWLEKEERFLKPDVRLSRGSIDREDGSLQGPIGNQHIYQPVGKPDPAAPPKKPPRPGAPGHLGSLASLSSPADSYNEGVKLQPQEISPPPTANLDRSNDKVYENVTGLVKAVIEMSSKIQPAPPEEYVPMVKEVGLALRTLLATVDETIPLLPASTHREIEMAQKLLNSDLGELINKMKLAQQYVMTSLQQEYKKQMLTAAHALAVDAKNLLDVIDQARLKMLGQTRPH

As to `CCN(CC)c1ccc(N2CC=CC34O[C@@H]5C=CCCOC(=O)C5[C@H]3C(=O)N(CCO)[C@@H]4C2=O)cc1` (stereo not given in full), the composite z-score in [1] is 0.0715; in experiment [3] it was -0.341; in [4] it was -0.158; in experiment [5], 0.898; in experiment [6] it was -0.724; in [7], 0.624. For the same molecule, the composite z-score in experiment [8] was -0.661; in experiment [9] it was -0.414; in experiment [10], -2.06; in experiment [11], -0.827; in experiment [12] it was -1.74; in experiment [13], -0.491. Besides, the composite z-score in experiment [14] was -1.21; in experiment [15], -0.722; in experiment [16] it was -1.01; in [18], -1; in experiment [19], -0.553. For the same molecule, the composite Z-score in experiment [2] is -0.296 (inactive). Also, the z-score was 0.108 in [17] and -0.643 (inactive) in experiment [20].
For the molecule `COC(=O)C(CC#Cc1ccc2c(c1)[C@]1(C(=O)N2)[C@H](c2ccc(O)cc2)N2[C@H](c3ccccc3)[C@H](c3ccccc3)OC(=O)[C@H]2[C@@H]1C(=O)N1CCCCCCC1)C(=O)OC`, the composite z-score is 0.631 in [1]; 1.29 in experiment [3]; -0.0586 in experiment [4]; 0.816 in experiment [5]; 2.46 in experiment [6]; 1.18 in experiment [7]. Moreover, the composite z-score in [8] is 1.29; in experiment [9], 1.13; in experiment [10] it was 1.14; in experiment [11], 0.792; in [12], 1.23; in experiment [13] it was 1.47. In addition, the composite z-score in experiment [14] is 0.945; in experiment [15] it was 1.43; in [16] it was 1.4; in experiment [18], 0.966; in experiment [19] it was 1.35. The composite Z-score in experiment [2] is 1.71 (inactive). In addition, the z-score is 1.21 in [17] and -1.99 (inactive) in [20].
For `COc1ccc([Si](C)(C)[C@@H]2[C@@H](CC(=O)N3Cc4ccccc4C[C@H]3CO)O[C@]3(C(=O)N(Cc4ccc(N5CCC5=O)cc4)c4ccccc43)[C@H]2C)cc1`, the composite z-score is 0.502 in experiment [1]; -0.0362 in [3]; -0.234 in experiment [4]; 0.337 in experiment [5]; 1.14 in [6]; 0.421 in experiment [7]. The composite z-score in experiment [8] worked out at 1.24; in [9] it was 1.19; in experiment [10] it was 1.08; in [11] it was 0.365; in experiment [12], 1.05; in [13], 0.315. Also, the composite z-score is 0.358 in [14]; 0.825 in experiment [15]; 1.57 in experiment [16]; 1.44 in experiment [18]; 0.283 in experiment [19]. For the same molecule, the composite Z-score in experiment [2] is -0.0662 (inactive). Moreover, the values for the z-score in [17] and in experiment [20] were 0.199 and 0.205 (inactive), respectively.
In the case of `COc1ccc([Si](C)(C)[C@@H]2[C@@H](CC(=O)N3Cc4ccccc4C[C@H]3CO)O[C@]3(C(=O)N(c4ccccc4)c4ccccc43)[C@H]2C)cc1`, the composite z-score is -0.104 in experiment [1]; 0.146 in experiment [3]; 0.0018 in [4]; 0.429 in experiment [5]; 1.21 in experiment [6]; 0.339 in [7]. The composite z-score in experiment [8] came out at 1.3; in experiment [9] it was 0.943; in [10], 0.869; in [11], 2.39; in experiment [12], 0.957; in [13], 0.983. For the same molecule, the composite z-score in experiment [14] stood at 0.813; in [15], 1.36; in experiment [16] it was 1.46; in experiment [18] it was 1.04; in experiment [19], 1.53. In addition, the composite Z-score in experiment [2] is 8.06 (active). The z-score in [17] is 0.277; in experiment [20], 0.348 (inactive).
Regarding `CC1CC/C=C\[C@H]2OC34C=CCN(C(C)(C)C)C(=O)[C@H]3N(C(CO)C(C)C)C(=O)[C@@H]4C2C(=O)O1` (stereo not given in full), the composite z-score in experiment [1] was -0.667; in experiment [3], -0.0647; in [4] it was -0.0974; in experiment [5], 0.867; in experiment [6] it was 1.37; in experiment [7] it was 0.876. Also, the composite z-score in experiment [8] is 0.117; in experiment [9], -0.165; in [10], -0.268; in experiment [11], -0.0256; in experiment [12], -0.181; in experiment [13], 0.102. The composite z-score is -1.26 in experiment [14]; 0.276 in experiment [15]; 0.365 in experiment [16]; 0.659 in experiment [18]; -0.324 in experiment [19]. The composite Z-score in [2] was 0.148 (inactive). Moreover, the results for the z-score in [17] and in experiment [20] were -0.428 and -0.0671 (inactive), respectively.

Values taken from PubChem BioAssay.
